In PubChem BioAssay AID2284185 (EPA ToxCast):
The source made the active and inactive calls. How the source made its calls: active means hit-call score of the fitted dose curve at least 0.9, where 1 is the maximum; inactive means score below 0.9.

The compounds below were run against human Dopamine Receptor D4.2 Antagonism, DRD4 (gene 1815) (UniProt P21917) (assay: ERF_TW_GPCR_hDRD4: Eurofins (ERF) G Protein-Coupled Receptor (GPCR) Radioligand Binding LeadHunter Assay for human Dopamine Receptor D4.2 Antagonism).
human Dopamine Receptor D4.2 Antagonism, DRD4 (gene 1815), sequence (P21917 whole entry, looked up): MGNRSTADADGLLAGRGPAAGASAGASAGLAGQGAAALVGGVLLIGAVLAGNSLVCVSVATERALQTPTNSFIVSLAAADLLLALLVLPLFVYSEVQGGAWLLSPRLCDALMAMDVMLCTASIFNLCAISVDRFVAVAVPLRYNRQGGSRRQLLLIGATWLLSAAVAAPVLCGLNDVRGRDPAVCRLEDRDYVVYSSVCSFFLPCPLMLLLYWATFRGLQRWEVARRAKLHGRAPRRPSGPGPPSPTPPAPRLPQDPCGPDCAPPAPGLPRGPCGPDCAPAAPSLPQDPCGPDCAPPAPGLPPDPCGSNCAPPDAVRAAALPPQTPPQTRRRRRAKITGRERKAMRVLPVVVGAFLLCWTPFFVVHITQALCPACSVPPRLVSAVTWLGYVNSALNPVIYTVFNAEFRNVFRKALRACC
Protocol: ERF_TW_GPCR_hDRD4 is a biochemical, single-readout assay that uses extracted gene-proteins in a cell-free assay. Measurements were taken 2 hour after chemical dosing in a 96-well plate. See D4.2 Human Dopamine GPCR Binding (Antagonist Radioligand) Assay, Panlabs.ERF_TW_GPCR_hDRD4 is an assay component calculated from the ERF_TW_GPCR_hDRD4 assay. It is designed to measure radioligand binding using a type of binding reporter as detected by scintillation counting with radiometry technology.Data from the assay component ERF_TW_GPCR_hDRD4 was analyzed at the assay endpoint, ERF_TW_GPCR_hDRD4, in the positive analysis fitting direction relative to DMSO as the negative control and baseline of activity. Using a type of binding reporter, loss-of-signal activity can be used to understand changes in binding as they relate to gene DRD4. To generalize the intended target to other relatable targets, this assay endpoint is annotated to the gpcr intended target family, where the subfamily is dopamine.
Human recombiant cells are prepared in Tris-HCl buffer pH 7.4. A 24 ug aliquot is incubated with 0.5 nM [3H] Spiperone for 2 hours at 25C. Non-specific binding is estimated in the presence of 10 uM Haloperidol.

| Structure (SMILES) | AC50 |
| --- | --- |
| O=C(/C=C/c1ccc(O)cc1)CC(=O)/C=C/c1ccc(O)cc1 | 1120 nM (active) |
